# From PubChem BioAssay
# MITF act = increases MITF-driven TRPM1 promoter luciferase signal. SK-MEL-5 TRPM1-promoter luciferase, 24 h; % of positive control, neutral wells = 0. activation, % at 12.5 µM. 0.75% of 300,000 active. AID 588334;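 active = mean activation of at least 80% with every replicate also reaching 80%; inconclusive = mean reaches 80% but some replicate falls short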;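 also: 0% = neutral control wells and 100% = parthenolide positive control wells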
# HSF1 inh = HSF1 inhibition | 0.77% of 300,000 active | AID 2098 | NIH3T3-HGL HSE-luciferase, MG132-induced, luminescence 8 h; hits give low values | activity change, negative = inhibition, % at 7.5 µM (by protocol);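 active = more than half of replicate wells show activity change below -50%, luminescence cut by over half; inconclusive = some wells, but at most half, below -50%; inactive = no replicate well below -50%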;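 also: luciferase reports HSF-1 transcriptional activity via heat shock element; 0% = median of DMSO wells and -100% = zero luminescence signal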
# Wnt act = activators of Wnt/beta-catenin signaling; 1.2% of 300,000 active; Wnt/beta-catenin reporter cell assay, activator, plate reader; AID 743398; activation, % at 9.35 µM; in the data active = activation above about 30%, passing the limit was not always enough; inconclusive = no clear call, values can overlap the other calls;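 also: 0% = neutral control wells and 100% = positive control wells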
# SMARCA2 activ = activators of SMARCA2 function. AID 652017. MG213 cells, MMTV-luciferase reporter, dexamethasone, overnight. 1% of 370,000 active. activation, % at 9.1 µM; in the data active = activation above about 7.8%;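 also: 0% = vehicle wells and 100% = reference activator wells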
# HSF1 activator = increases HSF-1 driven luciferase reporter signal. NIH3T3-HGL HSF-1 luciferase reporter, MG132, 8 h; 100% = twice DMSO control signal. 1.7% of 300,000 active. activation, % at 9 µM;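 active = mean replicate activation of at least 50% with a set share of replicates each reaching 50%; inconclusive = only one of those two conditions met; inactive = mean below 50% and too few replicates reaching it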;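 also: 0% = median of the neutral control wells and 100% = twice that signal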
# esBAF inh = SWI/SNF esBAF complex inhibition; mouse ES cells, Bmi1-luciferase knock-in reporter, 24 h; 100% = twice the neutral-well signal; reporter increase, % at 12.5 µM; 2% of 350,000 active; AID 602393; in the data active = activation above about 40%; inconclusive = no clear call, values can overlap the other calls;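 also: 0% = median of the plate's neutral control wells and 100% = double that signal; a rise in the Bmi1 reporter signal indicates esBAF inhibition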
# The depositor's hits bear a star; ? = inconclusive; . = no result given. This is a sample that favours compounds with a hit; in the whole collection about 4.3% have one here.
SMILES,MITF act,HSF1 inh,Wnt act,SMARCA2 activ,HSF1 activator,esBAF inh
Cc1noc(C)c1S(=O)(=O)N(C)C[C@@H]1Oc2ccc(NC(=O)NC3CCCCC3)cc2CC(=O)N([C@H](C)CO)C[C@H]1C,.,.,.,.,.,1
NC(=O)C1CCN(Cc2nc(-c3cccs3)no2)CC1,.,15,2,-3,11,-1
Cc1noc(/C=C/N(C)C)c1S(=O)(=O)N1CCN(c2ccc(F)cc2)CC1,1,-62*,0,-1,-69,-1
O=C(Nc1ccccc1)N[C@H]1CC[C@@H](CCNS(=O)(=O)c2ccccc2F)O[C@H]1CO,.,.,.,.,.,0
Oc1cc(NCc2cccnc2)ccc1-c1nc2ccccc2o1,.,31,86*,3,59*,78*
O=C(CSc1nnc(-c2cccs2)o1)N1CCCc2ccccc21,8,17,.,-1,68*,3
Cc1ccccc1OCc1nc2c3cnn(C)c3ncn2n1,.,12,22,4,14,66*
Cc1ccc(S(=O)(=O)N(C)C[C@@H]2Oc3ccc(NS(=O)(=O)c4cccs4)cc3C(=O)N([C@H](C)CO)C[C@@H]2C)cc1,.,.,.,.,.,-1
COc1cccc(Nc2nn3c(=O)c4ccccc4nc3s2)c1,114*,.,.,.,.,69*
C/C(=N\NC(=O)NC1CCCCC1)C1CCCCC1,1,3,2,0,-2,.
O=C(COC(=O)c1ccc(S(=O)(=O)NCc2ccco2)cc1)Nc1ccccc1OC(F)F,-1,49,0,-4,103*,-7
C[C@H]1CN([C@@H](C)CO)C(=O)c2cc(NC(=O)CCCN(C)C)ccc2O[C@@H]1CN(C)Cc1ccc(-c2ccccc2)cc1,.,.,.,.,.,-6
CCc1cccc2c(C(=O)COC(=O)c3nccnc3N)c[nH]c12,31,11,11,1,5,79*
C[C@@H]1CN([C@H](C)CO)C(=O)CCCn2cc(nn2)CO[C@@H]1CN(C)C(=O)Nc1ccccc1C(F)(F)F,.,.,.,.,.,2
Cc1sc(NC(=O)c2ccccc2F)c(CN2CCCCC2)c1C,18,13,.,4,58*,.
COc1ccc(OC)c(S(=O)(=O)Nc2ccccc2O)c1,-5,67,1,-3,90*,.
Oc1[nH]c2ccccc2c1/C=N/N1CCCCC1,0,-1,2,-1,-12,.
CCCc1cc2c(=O)c(-c3ccc4c(c3)OCCO4)coc2cc1OC(=O)c1ccco1,84*,33,.,6,64*,81*
Nc1c(C(=O)Nc2ccc3c(c2)OCCO3)nnn1CCc1ccccc1,12,3,12,1,5,66*
c1ccc(-c2csc(Nc3cccnc3)n2)cc1,48,5,30,4,-3,.
Cc1ccc(NC(=O)c2cc3ccccc3oc2=O)cc1S(=O)(=O)N(C)C,-75,-89*,.,.,-91,.
CCOC(=O)c1sc(NC(=O)c2ccc(C)s2)cc1C,72,49,.,0,69*,.
CCC(=O)Nc1cccc(NC(=S)NC(=O)c2ccccc2)c1,48,22,.,6,54*,.
O=C(C[C@H]1C[C@H]2c3cc(NC(=O)c4cccnc4)ccc3O[C@H]2[C@H](CO)O1)NCc1ccccc1,.,.,.,.,.,-2
Oc1cccnc1Sc1cccc(C(F)(F)F)c1,.,39,-2,-4,86*,.
SMILES,MITF act,HSF1 inh,Wnt act,SMARCA2 activ,HSF1 activator,esBAF inh
C[C@@H]1CN([C@H](C)CO)C(=O)c2cc(-c3cncnc3)cnc2O[C@@H]1CN(C)C(=O)Cc1ccccc1,.,.,.,.,.,5
O=C(Nc1ccc(N2CCCCC2)cc1)c1ccccc1,29,15,.,3,20,-8
CC(CC(=O)Nc1nc2ccccc2[nH]1)c1ccccc1 (stereo not given),60,18,2,5,40,70*
CCCC1(C)Nc2ccccc2-c2nc3ccccc3n21 (stereo not given),77,3,.,4,6,67*
Cc1ccc(-n2ncc3c(N4CCN(c5ccccc5)CC4)ncnc32)c(C)c1,.,-23,.,-2,-29,16
Cc1cc(/C=N/NC(=O)c2cccc(F)c2)c(C)n1-c1ccccc1,53,-17,?,6,-21,.
CCc1cccc(NC(=O)c2sc3nc4n(c(=O)c3c2C)CCC4)c1,95*,43,14,3,55*,63*
